# Hits are enriched below; roughly 7.3% of the tested compounds scored in any of these assays.
# NPC1 prom act: activates the NPC1 promoter; Huh7 NPC1 promoter luciferase reporter, 24 h; Potency, µM (titrated, usually from 9.22 µM), actives largely listed as activators; 2.4% of 320,000 active; AID 485313; note: nearly all actives have a fitted effect of over 60% in size
#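 Luminescence read-out of NPC1 promoter-driven luciferase in stably transfected Huh7 cells; compounds delivered in DMSO and left 24 h at 37C, 5% CO2, qHTS titration format.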
# Rab9 promoter act: activators of Rab9 promoter | Huh7 Rab9 promoter-luciferase reporter, luminescence, 24 h | Potency, µM (top dose mostly 9.22 µM), hits mostly activators | 2.8% of 320,000 active; note: nearly all actives have a fitted effect of over 60% in size
#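 Quantitative HTS format; Huh7 Rab9-luciferase reporter cells (1500/well) receive compound 2 h post-plating, incubate 24 h at 37 °C, then get luciferase reagent for 10 min before luminescence reading.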
# FLuc modulator: firefly luciferase modulation, counter-screen for miR-21 project; purified FLuc, Km substrates, luminescence inhibition; P08659; Potency, µM (highest dose often 57.5 µM), most hits filed as inhibitors; 6.9% of 360,000 active; AID 588342; note: nearly all actives have a fitted effect of over 55% in size
# Target sequence (P08659 whole entry, looked up): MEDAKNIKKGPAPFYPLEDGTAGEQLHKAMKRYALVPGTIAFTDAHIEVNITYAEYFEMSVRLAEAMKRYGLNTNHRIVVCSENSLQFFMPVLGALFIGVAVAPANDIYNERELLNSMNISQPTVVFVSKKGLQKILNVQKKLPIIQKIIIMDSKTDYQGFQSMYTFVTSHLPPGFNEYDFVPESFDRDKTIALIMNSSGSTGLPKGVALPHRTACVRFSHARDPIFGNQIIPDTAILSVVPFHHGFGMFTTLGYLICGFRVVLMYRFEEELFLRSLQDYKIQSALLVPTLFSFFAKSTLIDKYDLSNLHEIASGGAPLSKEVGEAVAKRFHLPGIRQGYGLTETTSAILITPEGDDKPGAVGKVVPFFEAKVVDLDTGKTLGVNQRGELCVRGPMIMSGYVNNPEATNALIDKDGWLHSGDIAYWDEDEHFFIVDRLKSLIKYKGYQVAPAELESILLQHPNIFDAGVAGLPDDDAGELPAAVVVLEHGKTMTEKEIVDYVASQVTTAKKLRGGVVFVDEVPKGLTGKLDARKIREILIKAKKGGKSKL
#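 Purified P. pyralis luciferase (10nM final) with 10uM D-luciferin and 10uM ATP (Km levels) in 50mM Tris acetate pH 7.5, 10mM Mg acetate, 0.01% Tween-20, 0.05% BSA; qHTS 6-point titration, ~60 µM downward; luminescence read.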
# SMN2 splice up: SMN2 splice variant enhancement | 2.8% of 210,000 active | AID 1458 | Potency, µM (doses to about 46.1 µM), most hits filed as activators | HEK293 SMN2-luciferase splicing reporter, luminescence, 30-36 h; note: nearly all actives have a fitted effect of over 55% in size
#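 qHTS luciferase splicing reporter: luminescence rises when SMN2 exon 7 is included in transfected HEK293 cells. Compound exposure lasted 30-36 h at 37C, with 4.5 mM final sodium butyrate as control, followed by a ONE-Glo read.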
# Luc counter: counter-screen: inhibitors of Kinase-Glo firefly luciferase; Q27757; Kinase-Glo luciferase, ATP luminescence, 8 min; Potency, µM (top dose mostly 38.3 µM), hits mostly inhibitors; 0.28% of 200,000 active; AID 1379; note: nearly all actives have a fitted effect of over 60% in size
#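 Compound is pinned into ATP-containing buffer (10 uM ATP, imidazole pH 7.2, 7 mM MgCl2). Kinase-Glo luciferase reagent is then added. Light output is recorded following an 8-min room-temperature incubation.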
# Numbers stand for hits; . = inactive; ? = inconclusive; / = no result shown; [ ] = dose if it differs, or a comment. Calls come from the whole dose curve; as a rule, active = well fitted curve in the direction sought with a large enough effect; inconclusive = small, poorly fitted or top-dose-only effect, or another doubt; inactive = no such curve, though single readings can be large; an effect the other way counts as inactive or inconclusive.
SMILES,NPC1 prom act,Rab9 promoter act,FLuc modulator,SMN2 splice up,Luc counter
Fc1ccc(-c2nnc(Cc3nnc(-c4ccc(F)cc4)o3)o2)cc1,.,.,.,.,.
COC(=O)c1sc(NC(=O)c2ccc(C)o2)nc1C,?,2.8µM,5.4µM,1.6µM,6.3µM
N#C/C(=C/c1ccc(N2CCCCCC2)o1)c1cccc(F)c1,3.5µM,4µM,5.4µM,13µM,.
CC1=NN(c2cccc(C(=O)O)c2)C(=O)/C1=C\C=C\c1ccco1,.,.,2.69µM,.,.
Cc1nc2ccc(-c3nc4ccccc4[nH]3)cc2[nH]1,1.4µM,0.63µM,4.8µM,2.8µM,?
COc1cccc(-c2nc(SCc3cc(=O)c4cc(Cl)ccc4[nH]3)n[nH]2)c1,/,/,.,/,/
COc1ccc(NC(=O)Cn2c(SCc3c(F)cccc3Cl)nc3ccncc32)cc1OC,/,/,?,.,/
Cc1ccccc1-c1nnc(-c2ccccc2)o1,?,3.2µM,6.7µM,13µM,?
Cn1nc(C(=O)NCc2cccc(F)c2)cc1C(=O)NCc1cccc(F)c1,.,.,.,/,/
C=C(C(C)=O)C(O)c1ccc2ccccc2c1 (centres undefined),/,/,/,.,.
O=C(COc1ccccc1Cl)Nc1ccc(C(=O)O)cc1NC(=O)COc1ccccc1Cl,.,.,.,/,/
COc1ccc(-c2cc(C(=O)Oc3ccc(Br)cc3)c3ccccc3n2)cc1,/,/,?,.,/
O=C(Nc1ccccc1-c1nnc(SCc2ccccc2)o1)c1ccccc1,.,.,.,.,.
Cc1cc(C)c2c(CC(=O)Nc3nnc(CC(C)C)s3)coc2c1,/,/,.,.,/
COc1ccc(/C=N/N=C(\N)c2nonc2N)cc1,0.63µM,0.4µM,2.1µM,4.5µM,10µM
C=CCNC(=O)c1ccccc1NC(=O)Nc1ccccc1,.,.,19µM,.,.
COc1ccccc1NC(=O)c1ccc2c(c1)C(=O)N(c1ccccc1OC)C2=O,.,.,?,/,/
O=c1c2ccccc2c(C=Nc2cccc(O)c2)c(O)n1-c1ccc2c(c1)OCO2,.,.,.,.,.
COc1ccccc1CCN1COc2c(cc3c(C)c(C)c(=O)oc3c2C)C1,/,/,.,.,/
COc1cccc(-c2nnc3n(Cc4ccc(C)cc4)c(=O)c4ccccc4n23)c1O,/,/,.,/,/
c1ccc(Cn2nnc3c(N4CCN(Cc5ccc6c(c5)OCO6)CC4)ncnc32)cc1,.,.,.,/,.
COc1ccc(-c2cc3ccc(OCC(C)=O)cc3oc2=O)cc1OC,4µM,2µM,15µM,/,/
O=C(Oc1ccccc1)n1c(=O)oc2ccc(Cl)cc21,/,/,/,/,.
C=CCNc1nc(-c2ccc([N+](=O)[O-])cc2)cs1,?,3.55µM,3.01µM,?,.
O=C(CCNS(=O)(=O)c1ccc2c(c1)CCN2C(=O)C1CC1)Nc1ccc(OC(F)(F)F)cc1,/,/,.,/,/
SMILES,NPC1 prom act,Rab9 promoter act,FLuc modulator,SMN2 splice up,Luc counter
Cc1ccc(C)c(NC(=O)CSc2nnc(CNC(=O)c3ccccc3)n2-c2ccccc2)c1,/,/,.,.,/
COc1ccc(/C=N/Nc2ccc([N+](=O)[O-])cc2)cc1O,.,?,7.6µM,/,/
Oc1ccc(-c2cn3cc(C(F)(F)F)ccc3n2)cc1,0.79µM,0.5µM,0.67µM,0.89µM,.
CCC1CCCCN1C(=O)Cn1c(=O)n(CC2CCC(C(=O)NC)CC2)c(=O)c2sccc21 (centres undefined),/,/,.,/,/
Cc1cccc(-c2noc(CN(C(=O)COc3ccc(C(C)C)cc3)C(C)C)n2)c1,/,/,.,.,/
O=C(CSc1nc2ccccc2c(=O)n1Cc1ccco1)NCc1ccco1,.,.,.,.,.
O=[N+]([O-])c1cc(Br)c(O)c(C=Nc2ccc(N3CCOCC3)cc2)c1,.,.,?,.,.
Cc1cccc(OCC(=O)Nc2ccc3c(c2)OCCO3)c1,?,3.16µM,6.01µM,.,.
Cc1cc(/C=C2\C(=N)N3N=C(CC(=O)N4CCOCC4)SC3=NC2=O)c(C)n1-c1ccccc1,.,.,10.7µM,/,/
C=CCNC(=S)Nc1sc2c(c1C(N)=O)CCCC2,.,.,15µM,/,/
CCOc1ccc2nc(NC(=O)CS(=O)(=O)c3ccccc3)sc2c1,.,.,12µM,.,.
COc1ccc(Cl)cc1NC(=O)CSc1nc2c([nH]c3ccccc32)c(=O)n1-c1ccccc1,/,/,.,/,/
CCn1cnc2cc(NCc3ccc(OC)cc3)ccc21,?,?,?,.,.
